Experimental data as given in PubChem BioAssay (NCATS).
Records with an inconclusive call do not appear. Activity calls are given as the source filed them. Unless noted, calls follow the shape of the dose curve; as a rule, active = well fitted curve in the direction sought with a large enough effect; inconclusive = small, poorly fitted or top-dose-only effect, or another doubt; inactive = no such curve, though single readings can be large; an effect the other way counts as inactive or inconclusive.

Key:
[1] = target: Lysosomal acid glucosylceramidase (Homo sapiens) (UniProt P04062); assay: Glucocerebrosidase-p2 (AID 348; in the data active = potency below about 10 µM; also: potency is read from the fitted curve at half-maximal effect); conditions: purified GBA, blue fluorogenic substrate, 40 min
Outline: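 Compounds titrated from 0.6 nM upwards against 0.2 nM enzyme in pH 5.9 citric acid/KH2PO4, taurocholate, tween-20; blue fluorogenic substrate 80 uM, 40 min room temperature, stopped and read Ex 365/Em 440 for AC50.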

[2] = AP1 Signaling Pathway (AID 357; active = well fitted curve in either direction with a large enough effect, not every such curve was filed as active; also: % is scaled to controls: 0 for no effect and ±100 for the full control effect); conditions: ME-180 AP-1-bla reporter, EGF-induced, beta-lactamase ratio, 5 h; at 7.69 µM (top of the series) unless noted
Outline: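 AP-1-bla ME-180 cells with beta-lactamase reporter under AP-1 response element, stimulated with EC50 EGF; compounds titrated, 5 hours at 37 degrees Celsius. CCF4 read at 460/530 nm ratio; positive and negative modulators judged by AC50.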

[3] = target: Cytochrome P450 1A2 (Homo sapiens) (UniProt P05177); assay: p450-cyp1a2 (AID 410; calls by dose curve; also: potency is read from the fitted curve at half-maximal effect); conditions: recombinant CYP1A2, luciferin-ME demethylation, luminescence; series mostly up to 57 µM
Outline: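 Inhibition was calculated relative to 57 uM furafylline (full inhibition). The reaction used human CYP1A2 at 20nM with Luciferin-ME at its Km, 100uM, driven by an NADPH-regenerating system for 60 min at room temperature.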

[4] = Stat Signaling Pathway (AID 446; active = well fitted curve in either direction with a large enough effect, not every such curve was filed as active;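 also: ME-180 cervical cancer cells given 40 pM IL-6 alongside compound; SIE-controlled beta-lactamase reporter measured as 460/530 nm FRET emission ratio; % is scaled to controls: 0 for no effect and ±100 for the full control effect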); conditions: ME-180 SIE beta-lactamase reporter, IL-6 stimulated, 5 h; at 7.69 µM (top of the series) unless noted
Outline: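 Screening format detects activators and inhibitors alike: ME-180 SIE-bla cells stimulated at 40 pM IL-6 for 5 hrs with compound, then dual-emission beta-lactamase read at 405 nm excitation.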

[5] = target: Glucocorticoid receptor (Homo sapiens) (UniProt P04150); assay: GR-GFP Redistribution (AID 450;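 active = compounds whose dose series gives a full or clear partial fitted curve of increased nuclear translocation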; also: potency is read from the fitted curve at half-maximal effect); conditions: U2OS GR-GFP nuclear translocation, laser cytometry, 2 h
[6] = target: Glucocorticoid receptor (Homo sapiens) (UniProt P04150); assay: GR-EFC Redistribution (AID 451; calls by dose curve; also: potency is read from the fitted curve at half-maximal effect); conditions: CHO-K1 GR-EFC translocation, beta-gal luminescence, 2 h
Outline: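 CHO-K1 cells stably expressing nuclear-localized β-gal enzyme acceptor and GR fused C-terminally to the enzyme donor fragment; ligand-driven nuclear translocation restores β-gal by complementation. Compounds titrated up to 46 uM final, 2 h at 37 °C; luminescence read.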

[7] = target: Mitogen-activated protein kinase 10 (Mus musculus) (UniProt Q61831); assay: JNK3 AlphaScreen Assay (AID 530; active = well fitted curve in either direction with a large enough effect, not every such curve was filed as active;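 also: kinase came from lysate of stimulated human HepG2 cells; signal reports phosphorylation of biotinylated GST-cJun 1-79 at Ser73 with 10 µM ATP; % is scaled to controls: 0 for no effect and ±100 for the full control effect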); conditions: JNK3 lysate, c-Jun phosphorylation; series mostly up to 57.1 µM
Outline: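 JNK3 came from HepG2 lysates pre-activated with IL-1beta and TNF-alpha and phosphorylated biotinylated GST-cJun (1-79) at 10 uM ATP, pH 7.6, room temperature. Compounds were titrated. AlphaScreen signal used anti-phospho-cJun (Ser73) antibody.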

[8] = target: 3',5'-cyclic-AMP phosphodiesterase 4B (Homo sapiens) (UniProt Q07343); assay: qHTS Assay for Inhibitors of PDE-IV (AID 607; active = well fitted activation curve with a large enough effect in the main read-out, with a control signal flat, not every such curve was filed as active; also: % of control where 0% means no effect); conditions: HEK293 ACTOne CNG channel cells, membrane potential fluorescence; series mostly up to 22.9 µM
Outline: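 The readout is membrane depolarisation from a cAMP-sensing CNG channel, detected with a potential dye at ex 535/em 590. Cells were HEK293-derived (endogenous PDE-IV) at 1000 cells/well, titrated up to 22.9 uM final.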

[9] = qHTS Assay for Lipid Storage Modulators (AID 1519; calls by dose curve); conditions: Drosophila S3 cells, BODIPY lipid droplet/cell ratio, laser cytometry, cells loaded with oleic acid; for activity change, negative = inhibition: at 57.5 µM (top of the series)
Outline: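 Cells seeded at 5,000 per well were treated with compounds over a concentration series and loaded with oleic acid (400 uM, as added). Lipid droplet fluorescence (488 nm excitation, 500-530 nm channel) was read by laser-scanning cytometry and normalized to 20 uM Triacsin C.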

[10] = target: Dual specificity protein kinase CLK4 (Homo sapiens) (UniProt Q9HAZ1); assay: qHTS Assay for Inhibitors of CDC-like Kinase 4 (Kinase-Glo Assay) (AID 1770); conditions: recombinant Clk4, Kinase-Glo ATP depletion luminescence; series mostly up to 66.7 µM; also: nearly all actives have a fitted effect of over 65% in size; also: potency is read from the fitted curve at half-maximal effect
Outline: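 Substrate mix (RS peptide 100 uM, ATP 1 uM) dispensed, compound pinned in, then Clk4 added to 25 nM final. Incubated 4.5 h at RT; Kinase-Glo reagent added, luminescence read after 5 min.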

[11] = target: Dual specificity protein kinase CLK4 (Homo sapiens) (UniProt Q9HAZ1); assay: qHTS Assay for Inhibitors of CDC-like Kinase 4 (ADP-Glo Assay) (AID 1771); conditions: recombinant CLK4, ADP-Glo luminescence; series mostly up to 80 µM; also: nearly all actives have a fitted effect of over 70% in size; also: potency is read from the fitted curve at half-maximal effect
Outline: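 Kinase reaction: Clk4 at 25 nM, RS repeat peptide substrate at 100 uM, ATP at 1 uM, 1 hr, room temperature. Product ADP detected as luciferase signal via ADP-Glo.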

[12] = target: Dual specificity protein kinase CLK4 (Homo sapiens) (UniProt Q9HAZ1); assay: qHTS Assay for Inhibitors of CDC-like Kinase 4 (ADP-FP Assay) (AID 1795); conditions: Transcreener ADP fluorescence polarization; series mostly up to 50 µM; also: nearly all actives have a fitted effect of over 60% in size; also: potency is read from the fitted curve at half-maximal effect
Outline: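 Clk4 6.25 nM; RS peptide 100 uM; ATP 1 uM; 25 mM Tris pH 7.5, 10 mM MgCl2; 1 h reaction. ADP detected via antibody/orange tracer FP displacement; TG003 positive control.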

[13] = target: Ubiquitin carboxyl-terminal hydrolase 1 (Homo sapiens) (UniProt O94782); assay: Inhibitors of USP1/UAF1: Pilot qHTS (AID 504865); conditions: purified USP1/UAF1, Ub-rhodamine cleavage fluorescence; series mostly up to 54.9 µM;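 also: rhodamine fluorescence freed from ubiquitin-rhodamine substrate followed over time; top concentration of the series differs between compounds; % is scaled to controls: 0 for no effect and ±100 for the full control effect; nearly all actives have a fitted effect of over 35% in size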
Outline: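 In 50mM HEPES pH 7.8 containing 0.5mM EDTA, 1mM TCEP, 0.1 mg/ml BSA and 0.01% Tween-20, 1nM USP1/UAF1 is exposed to compound for 15 min, then Ub-Rho (150nM final) is added and fluorescence is read over time.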

[14] = Primary qHTS for small molecule stabilizers of the endoplasmic reticulum resident proteome: Secreted ER Calcium Modulated Protein (SERCaMP) assay (AID 1508630); conditions: SH-SY5Y GLuc-SERCaMP (Gaussia luciferase released on ER calcium loss) secretion, thapsigargin, luminescence; series mostly up to 38.4 µM; also: % is scaled to controls: 0 for no effect and ±100 for the full control effect
Outline: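 GLuc-SERCaMP-expressing SH-SY5Y cells, pretreated 16 h with compound, are challenged with thapsigargin to empty ER calcium stores; after 4 h, coelenterazine is added directly to the medium and luminescence is imaged.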

[15] = target: Cytochrome P450 3A4 (Homo sapiens) (UniProt P08684); assay: qHTS Assay for Activators of Cytochrome P450 3A4 (AID 885); conditions: recombinant CYP3A4, Luciferin-PPXE luminescence, 60 min; series mostly up to 57.1 µM; also: nearly all actives have a fitted effect of over 65% in size
Outline: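 Steps: enzyme/substrate mix dispensed; compound added, 10 min RT; NADPH regeneration solution added, 60 min RT; luciferin detection buffer stops reaction; 20 min later luminescence measured.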

[16] = target: Cytochrome P450 2C19 (Homo sapiens) (UniProt P33261); assay: qHTS Assay for Inhibitors and Substrates of Cytochrome P450 2C19 (AID 899); conditions: recombinant CYP2C19, luciferin-H EGE luminescence; series mostly up to 57.1 µM; also: potency is read from the fitted curve at half-maximal effect; nearly all actives have a fitted effect of over 60% in size
Outline: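 Human CYP2C19 (5nM) with Luciferin-H EGE at 10uM (its KM) in 50mM KPO4 was preincubated with compound for 10 min at 37C. NADPH regeneration started a 60 min 37C reaction. Luciferin was read by luminescence, normalized to 57uM ketoconazole.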

[17] = target: Cytochrome P450 3A4 (Homo sapiens) (UniProt P08684); assay: qHTS Assay for Inhibitors and Substrates of Cytochrome P450 3A4 (AID 884); conditions: recombinant CYP3A4, Luciferin-PPXE luminescence; series mostly up to 57.1 µM; also: nearly all actives have a fitted effect of over 50% in size; also: potency is read from the fitted curve at half-maximal effect
Outline: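 20 nM human CYP3A4 with 25 uM Luciferin-PPXE (at KM) in 200 mM KPO4, preincubated 10 min with compound; NADPH regeneration started a 60 min RT reaction. Luciferin detected by luminescence, normalized to 57 uM ketoconazole as full inhibition.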

[18] = NFAT Signaling Pathway (AID 444; active = well fitted curve in either direction with a large enough effect, not every such curve was filed as active); conditions: Jurkat NFAT-bla M1, carbachol, beta-lactamase ratio, 5 h; at 7.69 µM (top of the series) unless noted
Outline: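 Jurkat cells carrying an NFAT-driven β-lactamase reporter and co-transfected muscarinic M1 receptor were treated with compound plus carbachol (1 uM final, an EC50 level) for 5 h at 37 °C. CCF4 loading followed for 1 h at RT; 460/530 nm ratio gave %activity.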

[19] = measured here: cell count channel max response
[20] = measured here: lipid channel max response

Chain of Glucocorticoid receptor (Homo sapiens) (P04150 whole entry, looked up, the tested form may be a part): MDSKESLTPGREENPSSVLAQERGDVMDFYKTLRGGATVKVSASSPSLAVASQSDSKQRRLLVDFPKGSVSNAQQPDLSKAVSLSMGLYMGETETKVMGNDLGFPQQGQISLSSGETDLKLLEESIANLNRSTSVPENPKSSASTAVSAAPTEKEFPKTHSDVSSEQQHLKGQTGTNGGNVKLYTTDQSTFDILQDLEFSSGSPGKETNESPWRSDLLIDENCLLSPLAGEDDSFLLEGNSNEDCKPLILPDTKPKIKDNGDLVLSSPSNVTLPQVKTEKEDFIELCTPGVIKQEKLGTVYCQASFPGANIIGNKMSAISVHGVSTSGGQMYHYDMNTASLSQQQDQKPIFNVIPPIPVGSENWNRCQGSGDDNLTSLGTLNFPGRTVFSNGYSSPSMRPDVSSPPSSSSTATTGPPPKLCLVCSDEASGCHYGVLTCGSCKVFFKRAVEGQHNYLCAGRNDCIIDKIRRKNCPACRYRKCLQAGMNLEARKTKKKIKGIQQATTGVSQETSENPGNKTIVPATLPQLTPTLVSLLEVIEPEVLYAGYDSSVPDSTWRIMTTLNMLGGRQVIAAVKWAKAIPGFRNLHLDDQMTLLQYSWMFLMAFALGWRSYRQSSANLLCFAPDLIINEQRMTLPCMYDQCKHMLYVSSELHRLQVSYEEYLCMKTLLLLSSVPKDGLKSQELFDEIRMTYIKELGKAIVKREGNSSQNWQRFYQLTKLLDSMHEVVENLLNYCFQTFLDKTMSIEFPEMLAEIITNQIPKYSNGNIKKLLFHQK
Chain of Cytochrome P450 1A2 (Homo sapiens) (P05177 whole entry, looked up): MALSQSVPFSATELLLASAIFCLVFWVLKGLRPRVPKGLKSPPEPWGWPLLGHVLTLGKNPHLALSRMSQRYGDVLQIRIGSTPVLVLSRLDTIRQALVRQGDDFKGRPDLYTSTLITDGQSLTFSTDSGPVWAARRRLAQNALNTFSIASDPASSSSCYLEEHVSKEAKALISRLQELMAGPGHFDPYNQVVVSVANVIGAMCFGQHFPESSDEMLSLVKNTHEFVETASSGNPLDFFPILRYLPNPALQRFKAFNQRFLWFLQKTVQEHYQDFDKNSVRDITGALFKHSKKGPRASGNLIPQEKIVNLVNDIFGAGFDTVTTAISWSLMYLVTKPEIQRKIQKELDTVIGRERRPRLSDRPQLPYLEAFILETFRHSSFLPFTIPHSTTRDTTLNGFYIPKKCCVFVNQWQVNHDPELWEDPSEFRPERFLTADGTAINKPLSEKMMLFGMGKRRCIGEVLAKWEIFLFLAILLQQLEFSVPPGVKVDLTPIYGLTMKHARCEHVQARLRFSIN
Chain of Dual specificity protein kinase CLK4 (Homo sapiens) (Q9HAZ1 whole entry, looked up): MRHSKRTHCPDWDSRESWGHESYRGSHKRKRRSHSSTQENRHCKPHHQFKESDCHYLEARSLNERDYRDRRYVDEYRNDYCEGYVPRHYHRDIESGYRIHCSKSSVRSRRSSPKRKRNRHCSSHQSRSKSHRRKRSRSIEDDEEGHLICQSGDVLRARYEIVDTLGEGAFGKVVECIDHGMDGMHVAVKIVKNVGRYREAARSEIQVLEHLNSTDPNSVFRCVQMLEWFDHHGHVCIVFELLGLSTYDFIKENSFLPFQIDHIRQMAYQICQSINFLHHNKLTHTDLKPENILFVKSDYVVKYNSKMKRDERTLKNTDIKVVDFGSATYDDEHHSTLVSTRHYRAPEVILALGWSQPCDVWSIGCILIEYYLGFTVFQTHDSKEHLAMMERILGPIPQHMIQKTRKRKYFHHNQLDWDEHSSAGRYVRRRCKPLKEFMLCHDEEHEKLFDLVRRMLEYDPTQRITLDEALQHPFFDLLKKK
Chain of Cytochrome P450 3A4 (Homo sapiens) (P08684 whole entry, looked up): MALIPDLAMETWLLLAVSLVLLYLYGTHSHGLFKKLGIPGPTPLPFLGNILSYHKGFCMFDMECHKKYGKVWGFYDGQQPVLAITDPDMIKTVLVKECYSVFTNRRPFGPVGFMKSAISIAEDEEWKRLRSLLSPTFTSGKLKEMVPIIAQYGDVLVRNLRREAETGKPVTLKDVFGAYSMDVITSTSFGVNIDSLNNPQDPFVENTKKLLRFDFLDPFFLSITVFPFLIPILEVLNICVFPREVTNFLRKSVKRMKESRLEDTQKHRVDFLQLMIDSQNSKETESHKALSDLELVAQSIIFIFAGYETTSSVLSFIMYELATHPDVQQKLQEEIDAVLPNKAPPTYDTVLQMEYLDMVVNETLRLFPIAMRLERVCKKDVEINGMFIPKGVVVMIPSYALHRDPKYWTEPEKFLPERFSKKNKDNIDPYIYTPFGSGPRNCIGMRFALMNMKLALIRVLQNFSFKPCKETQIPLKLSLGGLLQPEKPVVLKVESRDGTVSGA
Chain of Ubiquitin carboxyl-terminal hydrolase 1 (Homo sapiens) (O94782 whole entry, looked up): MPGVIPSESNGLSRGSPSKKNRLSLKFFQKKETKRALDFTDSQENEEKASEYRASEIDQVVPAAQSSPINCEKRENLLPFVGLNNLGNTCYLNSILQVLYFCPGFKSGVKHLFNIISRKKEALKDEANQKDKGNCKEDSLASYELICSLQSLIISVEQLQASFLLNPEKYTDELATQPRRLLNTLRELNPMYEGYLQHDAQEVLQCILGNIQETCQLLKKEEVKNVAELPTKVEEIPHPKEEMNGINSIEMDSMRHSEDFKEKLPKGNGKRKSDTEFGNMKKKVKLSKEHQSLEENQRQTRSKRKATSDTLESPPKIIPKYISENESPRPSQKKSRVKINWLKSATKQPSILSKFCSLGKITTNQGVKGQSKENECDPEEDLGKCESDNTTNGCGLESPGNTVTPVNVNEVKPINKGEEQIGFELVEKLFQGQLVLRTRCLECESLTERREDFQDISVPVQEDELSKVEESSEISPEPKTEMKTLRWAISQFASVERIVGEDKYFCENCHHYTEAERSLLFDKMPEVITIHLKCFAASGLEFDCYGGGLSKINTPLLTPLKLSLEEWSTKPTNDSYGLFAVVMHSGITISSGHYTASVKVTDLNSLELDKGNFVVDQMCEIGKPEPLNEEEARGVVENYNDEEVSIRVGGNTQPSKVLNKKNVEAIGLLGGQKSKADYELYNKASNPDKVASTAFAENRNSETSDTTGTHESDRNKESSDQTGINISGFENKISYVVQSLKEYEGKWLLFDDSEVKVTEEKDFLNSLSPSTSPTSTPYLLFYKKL
Chain of Lysosomal acid glucosylceramidase (Homo sapiens) (P04062 whole entry, looked up): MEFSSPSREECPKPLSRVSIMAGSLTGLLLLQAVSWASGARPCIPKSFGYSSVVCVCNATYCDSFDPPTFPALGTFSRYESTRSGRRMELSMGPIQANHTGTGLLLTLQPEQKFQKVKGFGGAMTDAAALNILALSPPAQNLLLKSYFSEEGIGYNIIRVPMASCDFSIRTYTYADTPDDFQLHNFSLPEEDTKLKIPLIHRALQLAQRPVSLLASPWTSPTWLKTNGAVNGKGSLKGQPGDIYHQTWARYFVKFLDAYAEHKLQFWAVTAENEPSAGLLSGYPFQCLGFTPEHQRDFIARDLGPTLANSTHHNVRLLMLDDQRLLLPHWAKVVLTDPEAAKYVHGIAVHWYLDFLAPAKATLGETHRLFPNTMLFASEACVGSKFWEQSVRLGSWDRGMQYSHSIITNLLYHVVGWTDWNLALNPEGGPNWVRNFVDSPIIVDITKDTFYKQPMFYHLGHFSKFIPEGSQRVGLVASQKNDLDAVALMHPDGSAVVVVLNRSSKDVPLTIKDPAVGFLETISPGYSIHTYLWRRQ
Chain of Cytochrome P450 2C19 (Homo sapiens) (P33261 whole entry, looked up): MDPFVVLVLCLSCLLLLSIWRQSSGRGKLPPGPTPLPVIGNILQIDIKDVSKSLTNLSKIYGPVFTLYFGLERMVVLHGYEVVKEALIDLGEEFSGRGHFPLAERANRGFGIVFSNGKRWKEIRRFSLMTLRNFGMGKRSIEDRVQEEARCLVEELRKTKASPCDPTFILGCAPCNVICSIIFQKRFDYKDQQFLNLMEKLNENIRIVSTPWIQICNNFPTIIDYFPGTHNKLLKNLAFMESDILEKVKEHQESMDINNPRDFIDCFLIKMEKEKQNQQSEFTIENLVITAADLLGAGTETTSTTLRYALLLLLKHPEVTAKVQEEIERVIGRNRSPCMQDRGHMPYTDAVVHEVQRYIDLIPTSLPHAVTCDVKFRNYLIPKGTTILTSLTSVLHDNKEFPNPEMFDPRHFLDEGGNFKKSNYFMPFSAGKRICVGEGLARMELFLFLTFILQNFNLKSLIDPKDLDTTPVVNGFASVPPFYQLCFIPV
Chain of 3',5'-cyclic-AMP phosphodiesterase 4B (Homo sapiens) (Q07343 whole entry, looked up): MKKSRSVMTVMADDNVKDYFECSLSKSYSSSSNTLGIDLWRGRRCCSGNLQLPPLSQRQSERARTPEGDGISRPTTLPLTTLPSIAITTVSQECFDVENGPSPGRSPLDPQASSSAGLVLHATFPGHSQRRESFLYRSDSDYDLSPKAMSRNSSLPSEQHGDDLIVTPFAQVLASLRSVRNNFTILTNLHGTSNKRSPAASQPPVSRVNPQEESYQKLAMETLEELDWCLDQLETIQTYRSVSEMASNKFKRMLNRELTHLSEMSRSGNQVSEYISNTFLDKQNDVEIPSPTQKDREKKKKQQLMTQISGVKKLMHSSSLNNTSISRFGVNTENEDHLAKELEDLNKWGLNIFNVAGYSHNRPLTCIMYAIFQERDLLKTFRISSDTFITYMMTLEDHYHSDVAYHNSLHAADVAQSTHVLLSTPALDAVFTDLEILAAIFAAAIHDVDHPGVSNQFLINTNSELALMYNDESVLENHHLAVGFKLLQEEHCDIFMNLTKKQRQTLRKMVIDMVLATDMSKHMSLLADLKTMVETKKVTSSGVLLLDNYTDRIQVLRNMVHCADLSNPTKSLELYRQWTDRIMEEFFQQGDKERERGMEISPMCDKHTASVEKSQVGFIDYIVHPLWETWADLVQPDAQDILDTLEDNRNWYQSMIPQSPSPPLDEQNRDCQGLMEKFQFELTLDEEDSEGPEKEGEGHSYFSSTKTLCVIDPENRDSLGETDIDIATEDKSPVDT

| Structure (SMILES) | Potency [1] | activity change, negative = inhibition [2] | Potency [3] | activity, negative = inhibition [4] | Potency [5] | Potency [6] | outcome [7] | Potency [8] | activity change, negative = inhibition [9] | max response [9, 19] [%] | max response [9, 20] [%] | Potency [10] | Potency [11] | Potency [12] | Potency [13] | Potency [14] | Potency [15] | Potency [16] | Potency [17] | activity change, negative = inhibition [18] |
| --- | --- | --- | --- | --- | --- | --- | --- | --- | --- | --- | --- | --- | --- | --- | --- | --- | --- | --- | --- | --- |
| Cc1noc(C)c1-c1ccc2ncnc(N(C)C)c2c1 | > 11.4 µM (inactive) | -2.75% (inactive) | 0.631 µM (active) | -14.9% (inactive) | > 46 µM (inactive) | > 46 µM (inactive) | inactive | inactive | 3.59% (inactive) | 19 | 20.5 | 7.08 µM (active) | 4.47 µM (active) | 2 µM (active) | inactive | inactive | – | – | – | – |
| COc1ccc(CNc2ccnc(-c3ccc4c(c3)OCO4)n2)c(OC)c1 | > 11.4 µM (inactive) | -15% (inactive) | 1.26 µM (active) | -2.09% (inactive) | > 46 µM (inactive) | > 46 µM (inactive) | inactive | – | 4.67% (inactive) | 13.5 | 17.1 | inactive | inactive | inactive | inactive | inactive | inactive | 2.51 µM (active) | – | – |
| Fc1ccc(Nc2ncncc2-c2ccccc2C(F)(F)F)cc1 | > 11.4 µM (inactive) | -13.5% (inactive) | 20 µM (active) | 23.6% (inactive) | > 46 µM (inactive) | > 46 µM (inactive) | inactive | – | 3.62% (inactive) | 13 | 14.7 | inactive | inactive | inactive | inactive | inactive | inactive | 7.94 µM (active) | 0.398 µM (active) | – |
| O=c1c(CCc2ccccc2)nc2cnc(N3CCOCC3)nc2n1Cc1cccs1 | > 11.4 µM (inactive) | -2.34% (inactive) | – | 2.46% (inactive) | > 9.22 µM (inactive) | > 46 µM (inactive) | inactive | – | 8.99% (inactive) | 7.22 | 18.4 | inactive | inactive | inactive | inactive | inactive | – | – | – | -3.56% (inactive) |
| CN(C)c1ncnc2ccc(-c3cccnc3)cc12 | > 11.4 µM (inactive) | -15% (inactive) | 0.2 µM (active) | 9.76% (inactive) | > 46 µM (inactive) | > 46 µM (inactive) | inactive | inactive | 3.37% (inactive) | 4.52 | 7.15 | 7.94 µM (active) | 7.08 µM (active) | 12.6 µM (active) | inactive | inactive | inactive | – | – | – |
| COc1ccc(-c2nc3cnc(N4CCN(C)CC4)nc3n(Cc3ccc(F)cc3)c2=O)cc1 | > 11.4 µM (inactive) | 99.5% [activator] (active) | 10 µM (active) | – | > 9.22 µM (inactive) | > 46 µM (inactive) | – | – | 0.278% (inactive) | 11.6 | 10.9 | inactive | inactive | inactive | – | inactive | – | – | inactive | 113% [activator] (active) |
